The list is not random: actives were taken first. Their share in the collection is about 17%.
DT40 TDP1 CPT: qHTS for Inhibitors of human tyrosyl-DNA phosphodiesterase 1 (TDP1): qHTS in cells in presence of CPT; AID 686979, 2013; 420,000 compounds, 12% hits; Potency, µM (highest dose often 46.2 µM), without a hit: at the top dose activity change, negative = growth inhibition, hits mostly inhibitors; chicken DT40 Tdp1-/-;hTDP1 cells + 20 nM CPT, ATP luminescence, 48 h; also: % is scaled to controls: 0 for no effect and ±100 for the full control effect; nearly all actives have a fitted effect of over 55% in size
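Cell growth measured by CellTiter-Glo luminescence after a minimum 48 h, 37 C compound exposure with 20 nM CPT in Tdp1-knockout DT40 cells stably expressing hTDP1, seeded 400/well; qHTS titration format.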
ClpP mod: qHTS Assay for Activators of ClpP | ATP-dependent Clp protease proteolytic subunit (Bacillus subtilis (strain 168)), P80244 | purified B. subtilis ClpP, FRET peptide cleavage, 20 min | Potency, µM (highest dose often 57.5 µM), inactives show at the top dose activity change, negative = active | 340,000 compounds, 1.9% hits; active = well fitted falling curve with a large enough effect; inconclusive = small, poorly fitted or top-dose-only effect; inactive = no such curve, though single readings can be large or run the other way; also: the source files actives as falling curves though it sought activators and does not explain the sign; nearly all actives have a fitted effect of over 65% in size
Target sequence (P80244 whole entry, looked up): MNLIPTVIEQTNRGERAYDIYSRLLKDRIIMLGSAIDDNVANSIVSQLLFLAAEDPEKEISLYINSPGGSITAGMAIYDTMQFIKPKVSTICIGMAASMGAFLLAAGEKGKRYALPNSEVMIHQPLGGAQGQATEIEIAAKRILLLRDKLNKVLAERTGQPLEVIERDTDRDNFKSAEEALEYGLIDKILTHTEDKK
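FRET quenching reversal measured ClpP activation: 10 microg/mL B. subtilis ClpP at pH 8 with the FRET-FV decapeptide, read at 430 nm after 320 nm excitation. The 20-min minus 0-min signal was scaled between DMSO/no-enzyme wells and ADEP (5.8 microM final).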
TDP1 cell noCPT: qHTS for Inhibitors of human tyrosyl-DNA phosphodiesterase 1 (TDP1): qHTS in cells in absence of CPT. DT40 Tdp1-/- hTDP1 cells, no CPT, ATP luminescence, 48 h. Potency, µM (series often up to 46.2 µM), without a hit: at the highest dose activity change, negative = growth inhibition, usual class: inhibitors. 420,000 compounds, 15% hits. AID 686978, 2013; also: % is scaled to controls: 0 for no effect and ±100 for the full control effect; nearly all actives have a fitted effect of over 55% in size
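Readout: luminescence from CellTiter-Glo after 30 min in the dark at RT. Cells: DT40 Tdp1-/- with stable hTDP1, 400/well. Exposure: compounds alone, ≥48 hr, 37 °C.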
TDP1 inh: qHTS Assay for Inhibitors of Tyrosyl-DNA Phosphodiesterase (TDP1); recombinant TDP1, AlphaScreen DNA substrate cleavage; Potency, µM (highest dose often 130 µM), without a hit: at the highest dose activity change, negative = inhibition, actives largely listed as inhibitors; 350,000 compounds, 0.28% hits; AID 485290, 2010; also: % is scaled to controls: 0 for no effect and ±100 for the full control effect; nearly all actives have a fitted effect of over 40% in size
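Signal: AlphaScreen proximity between streptavidin donor and anti-FITC acceptor beads on intact substrate. Reaction: Tdp1 1 nM, substrate 15 nM final, 5 min RT after 15 min compound preincubation.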
* = called active by the depositor; [ ] = another dose, or the depositor's remark. Unless noted, calls follow the shape of the dose curve; as a rule, active = well fitted curve in the direction sought with a large enough effect; inconclusive = small, poorly fitted or top-dose-only effect, or another doubt; inactive = no such curve, though single readings can be large; an effect the other way counts as inactive or inconclusive. Potency is read from the fitted curve at half-maximal effect.

What do the screens show for `COc1cc2c(NC3CCN(C)CC3)nc(N3CCCN(C)CC3)nc2cc1OCC1CCNCC1`?
DT40 TDP1 CPT: -4%; ClpP mod: 5%; TDP1 cell noCPT: -14%

Results for Cc1ccc(CNC(=O)c2cc3cc(Br)ccc3oc2=N)cc1 ?
DT40 TDP1 CPT: -28%; ClpP mod: 1%; TDP1 cell noCPT: -20%; TDP1 inh: 3%

How did COCC(=O)Nc1cc(C(=O)N2CCCCC2c2nccs2)c2c(c1)nc(-c1ccncc1)n2C (stereo not drawn) do in these assays?
DT40 TDP1 CPT: -5%; TDP1 cell noCPT: -6%

Results for COc1ccc(OC)c(NC(=O)Cn2c(=O)n(-c3ccc(Cl)cc3)c(=O)c3c(C)c(C)sc32)c1 ?
DT40 TDP1 CPT: inconclusive; ClpP mod: 2%; TDP1 cell noCPT: inconclusive; TDP1 inh: 3%

What do the screens show for `COc1ccc(CNC(=O)COc2ccc(S(=O)(=O)N3CCOCC3)cc2)cc1`?
DT40 TDP1 CPT: inconclusive; ClpP mod: 1%; TDP1 cell noCPT: inconclusive

What do the screens show for `Cc1ccc(NC(=O)COC(=O)C2CC2(Cl)Cl)cc1C` (stereo not drawn)?
DT40 TDP1 CPT: -30%; TDP1 cell noCPT: inconclusive; TDP1 inh: 9%

What do the screens show for `O=C(C=C(C(=O)c1ccccc1)c1ccccc1)c1ccccc1`?
DT40 TDP1 CPT: 23µM*; TDP1 cell noCPT: 21µM*

What do the screens show for `COc1ccc(NC(=O)CN(c2cc(C)cc(C)c2)S(=O)(=O)c2c(C)noc2C)cc1Cl`?
DT40 TDP1 CPT: inconclusive; ClpP mod: -2%; TDP1 cell noCPT: 23µM*; TDP1 inh: 2%

How did CN(Cc1ccccc1)C(=O)c1cccc(NC(=O)Cc2ccc(NC(=O)C3CCCN(C(=O)CCc4ccccc4)C3)cc2)c1 (stereo not drawn) do in these assays?
DT40 TDP1 CPT: 23µM*; ClpP mod: -2%; TDP1 cell noCPT: 15µM*

Results for CCOC(=O)N1CCC(NC(=O)c2cnn(-c3ccc(F)cc3)c2-n2cccc2)CC1 ?
ClpP mod: 1%; TDP1 inh: 3%

What do the screens show for `Cc1c(C(=O)N2CCN(c3ccccc3)CC2)sc2ncnc(N3CCC(C)CC3)c12`?
TDP1 inh: 2%

Results for Cc1ccc(NC(=O)Cn2nnc(-c3nc(-c4ccncc4)no3)c2N)c(C)c1 ?
DT40 TDP1 CPT: 3%; ClpP mod: 0%; TDP1 cell noCPT: 13%; TDP1 inh: 0%

How did COc1cc(NC(=O)c2ccc(-c3ccc(F)c(F)c3)c3ccoc23)cc(OC)c1OC do in these assays?
DT40 TDP1 CPT: 4.1µM*; ClpP mod: 84%; TDP1 cell noCPT: 4.1µM*

How did COCCn1c(=NC(=O)c2ccc(S(=O)(=O)N3CCc4ccccc4C3)cc2)sc2cc(OC)ccc21 do in these assays?
DT40 TDP1 CPT: -23%; ClpP mod: -8%; TDP1 cell noCPT: inconclusive; TDP1 inh: -3%

Results for Cc1[nH]c2ccccc2c1CCN(Cc1cccnc1)C(=S)Nc1cccc(F)c1 ?
DT40 TDP1 CPT: inconclusive; TDP1 cell noCPT: inconclusive; TDP1 inh: 8%

How did C[C@@H]1CN([C@H](C)CO)C(=O)c2cc(NS(=O)(=O)c3ccc(F)cc3)ccc2O[C@@H]1CN(C)Cc1ccc(Cl)c(Cl)c1 do in these assays?
DT40 TDP1 CPT: inconclusive; ClpP mod: -3%; TDP1 cell noCPT: inconclusive; TDP1 inh: 5%

How did CCNS(=O)(=O)c1ccc(CCC(=O)N2CCN(c3cccc(Cl)c3)CC2)cc1 do in these assays?
DT40 TDP1 CPT: inconclusive; ClpP mod: 11%; TDP1 cell noCPT: 23µM*

How did N/C(=N\N=C\c1ccc(Cl)cc1)N/N=C/c1ccc(Cl)cc1 do in these assays?
DT40 TDP1 CPT: inconclusive; TDP1 cell noCPT: -21%

What do the screens show for `Cc1ccc(SC[C@H](Cc2ccccc2)N2CC[C@@H](C(C)(C)C)CCC2=O)cc1`?
DT40 TDP1 CPT: inconclusive; ClpP mod: -4%; TDP1 cell noCPT: inconclusive

How did COc1ccccc1CNc1cc(-c2cccc(NS(C)(=O)=O)c2)ncn1 do in these assays?
DT40 TDP1 CPT: inconclusive; TDP1 cell noCPT: inconclusive; TDP1 inh: 8%[56.1 µM]

Results for CC(=O)C1=NOC2C(=O)N(c3ccccc3)C(=O)C12 (stereo not drawn) ?
DT40 TDP1 CPT: -15%; ClpP mod: 1%; TDP1 cell noCPT: -6%

Results for Cc1cccc(OCc2n(CC(=O)OC3CC(C)CCC3C(C)C)c3ccccc3[n+]2C)c1 (stereo not drawn) ?
DT40 TDP1 CPT: 5.2µM*; TDP1 cell noCPT: 5.8µM*; TDP1 inh: 2%

What do the screens show for `COc1ccc([N+](=O)[O-])cc1NC(=O)C(C)Sc1ccccc1` (stereo not drawn)?
DT40 TDP1 CPT: inconclusive; ClpP mod: 1%; TDP1 cell noCPT: inconclusive; TDP1 inh: 4%

What do the screens show for `C[N+](C)(C)CCC(=O)N1C/C(=C/c2ccccc2)C(=O)/C(=C\c2ccccc2)C1`?
DT40 TDP1 CPT: 0.65µM*; ClpP mod: 2%; TDP1 cell noCPT: 0.92µM*

Results for C=CCNc1oc(Cc2cccc3ccccc23)nc1C#N ?
DT40 TDP1 CPT: -4%; ClpP mod: -1%; TDP1 cell noCPT: -15%; TDP1 inh: 7%

How did O=C1NCCOC(=O)[C@@H](Cc2ccc(F)cc2)C/C=C\C[C@@H]1CC(=O)N(CCO)Cc1ccccc1 do in these assays?
DT40 TDP1 CPT: 18µM*; ClpP mod: 1%; TDP1 cell noCPT: 21µM*; TDP1 inh: 0%

How did Cc1ccc(-c2nc3[nH]c(=O)cc(NC(=O)C(C)C)n3n2)cc1 do in these assays?
DT40 TDP1 CPT: inconclusive; ClpP mod: -2%; TDP1 cell noCPT: inconclusive; TDP1 inh: 1%

Results for COc1ccc(-c2cnc3c(NC(C)=O)cc(-c4ccc(C(=O)NC5CC5)cc4)cn23)cc1OC ?
DT40 TDP1 CPT: 23µM*; ClpP mod: -5%; TDP1 cell noCPT: 23µM*

Results for Cc1cccc2nc(-c3ccco3)c(Nc3ccc4c(c3)OCCO4)n12 ?
DT40 TDP1 CPT: inconclusive; ClpP mod: inconclusive; TDP1 cell noCPT: inconclusive; TDP1 inh: 10%

How did c1cc2c3c(c1)c1c(n3CCNC2)CCCC1 do in these assays?
DT40 TDP1 CPT: inconclusive; TDP1 cell noCPT: 24µM*; TDP1 inh: 21%

What do the screens show for `O=[N+]([O-])c1ccc(Nc2nc(N/N=C\c3ccc4c(c3)OCO4)nc(N3CCCCC3)n2)cc1`?
DT40 TDP1 CPT: 21µM*; ClpP mod: 1%; TDP1 cell noCPT: 16µM*; TDP1 inh: 9%

Results for O=C(O)c1cccc(-n2c(/C=C/c3ccc([N+](=O)[O-])cc3)nc3ccccc3c2=O)c1 ?
DT40 TDP1 CPT: inconclusive; ClpP mod: -1%; TDP1 cell noCPT: -20%; TDP1 inh: 6%

Screening data deposited in PubChem BioAssay by National Center for Advancing Translational Sciences (NCATS).
